Experimental data taken from publication PMC4552634, “A New Set of Chemical Starting Points with Plasmodium falciparum Transmission-Blocking Potential for Antimalarial Drug Discovery” (PLoS ONE, 2015).
Among all 13,000 compounds or so, about 3,200 (25%) showed an effect of 50% or more. The list shows a part of the results.

test system: P. falciparum stage V gametocytes; set-up: BacTiter-Glo ATP luminescence viability of purified stage V gametocytes in 384-well plates, per cent inhibition versus DMSO; settings: 48 h, 5 µM; inhibitor

Row | SMILES | % Inhibition
1 | Cc1cc(C2CCN(CCCCNC(=O)c3ccc(-c4ccc(C(F)(F)F)cc4)cc3)CC2)c(C)cc1OCCOC1CCCCO1 (stereo not drawn) [TCMDC-138802] | -43.58%
2 | O=C(/C=C/c1ccc(Cl)c(Cl)c1)NCCCCCN1CCC(NC(=O)c2ccc3ccccc3c2)CC1 [TCMDC-135869] | -22.99%
3 | CC(C)(CNC(=O)C1CCN(CC2CCCCC2)CC1)c1nc(-c2ccc(Cl)c(O)c2)c(-c2ccncc2)[nH]1 [TCMDC-141147] | -93.22%
4 | NC1=NC2(CCCCC2)N(OCCCOc2cccc3ccccc23)C(N)=N1 [TCMDC-131649] | 49.63%
5 | COc1cccc(C=CC(=O)NC2CCC(CN3CCC(c4c[nH]c5ccccc45)CC3)CC2)c1OC (stereo not shown) [TCMDC-139902] | 78.88%
6 | CCCNCc1ccc(-c2ccc(CN(CCOC)C(=O)/C=C/c3ccccc3C)cc2)nc1 [TCMDC-141546] | 40.67%
7 | Cc1cccc2nc(-c3ccc(-c4ccc(CN5CCCCC5CO)cc4)cc3)[nH]c12.O=C(O)C(F)(F)F (stereo not shown) [TCMDC-133824] | 10.09%
8 | CS(=O)(=O)Cc1ccc(Nc2nccc(NC3CCN(c4nccc(C(F)(F)F)n4)CC3)n2)cc1 [TCMDC-134397] | 7.117%
9 | NC1=NC(c2ccccc2)(c2ccccc2)C(=O)N1CC=Cc1ccccc1 [TCMDC-136505] | -58.42%
10 | CCCCCCn1ccc2c3c(N)nc(N)nc3ccc21 [TCMDC-137994] | 106.4%
11 | COc1cccc(N(CCCN2C(=O)c3cccc4cccc(c34)C2=O)C(=O)c2ccccc2C)c1 [TCMDC-124157] | 34.34%
12 | FC(F)(F)c1cc(C(F)(F)F)c2cc(CNCCCNc3nc4ccccc4[nH]3)[nH]c2c1 [TCMDC-139965] | -11.18%
13 | COC(=O)CCCOc1cc(Cc2cnc(N)nc2N)cc(OC)c1OC [TCMDC-137557] | 8.428%
14 | O=C(N[C@H]1CCN(CCc2ccc(O[C@H]3CCNC3)c(Br)c2)C1)c1ccc(Cl)c(Cl)c1 [TCMDC-141069] | 53.75%
15 | CCNc1cc(C(=O)N[C@@H](Cc2ccccc2)[C@H](O)CNCC(C)C)cc(N2CCCC2=O)c1 [TCMDC-138888] | 11.22%
16 | O=C(/C=C/c1ccc(Cl)c(Cl)c1)NCC1CCN(Cc2ccc(O)cc2)CC1 [TCMDC-141740] | 34.51%
17 | Clc1ccc(Cc2nc3ccccc3[nH]2)cc1Cl [TCMDC-125878] | -7.507%
18 | N=C(N)NN=CC(=O)Nc1cc([N+](=O)[O-])cc([N+](=O)[O-])c1 [TCMDC-137446] | 15.96%
19 | CCOc1cc2c(cc1OCC)C(c1ccc(O)c(Cl)c1)NCC2 (stereo not drawn) [TCMDC-125439] | 10.77%
20 | O=C(Nc1ccc(Cl)c(Cl)c1)N1CCC(CNCc2cccc([N+](=O)[O-])c2)CC1 [TCMDC-141279] | 18.17%
21 | Cc1ncccc1-c1cccc2c(NC(=O)Nc3ccc4nccc(N5CCN(C)CC5)c4c3)cccc12 [TCMDC-139369] | -6.373%
22 | O=C(Nc1cccc(-c2cccc(-c3nc4ccc(F)cc4[nH]3)c2)c1)Nc1ccc(F)c(F)c1F [TCMDC-133233] | -45%
23 | CN1CCN(c2ccnc3ccc(NC(=O)Cc4ccc(OCc5ccccc5)cc4)cc23)CC1 [TCMDC-139349] | 24.22%
24 | Cc1ccc(NC(=S)N2CCCN(CCCCCNC(=O)/C=C/c3ccc(Cl)c(Cl)c3)CC2)cc1Cl [TCMDC-135895] | -0.4693%

Row | SMILES | % Inhibition
25 | Cc1cccc2[nH]c(-c3cccc(-c4ccc(NC(=O)C(C)C(=O)NC(C)C)cc4)c3)nc12 (stereo not drawn) [TCMDC-132149] | -14.66%
26 | COc1ccc(N2CCN(CCCNC(=O)c3ccc(NC(=O)c4cc(Cl)cc(Cl)c4)cc3)CC2)c(OC)c1 [TCMDC-138244] | -9.881%
27 | O=C(NCCCCN1CC=C(c2ccc3c(c2OCC2CC2)CCCC3)CC1)c1ccc(-c2ccc(C(F)(F)F)cc2)cc1 [TCMDC-138758] | -36.04%
28 | CN1CCCC1CCNCc1cccc(-c2cnc(N(C)C3CCCCC3)nc2)c1 (stereo not shown) [TCMDC-133141] | 75.89%
29 | COc1ccc2ncc(F)c(CCN3CC(O)C(CNCc4ccc5c(c4)OCCO5)C3)c2n1 (stereo not shown) [TCMDC-136518] | 55.46%
30 | COc1ccc2[nH]cc(C3CCN(CCCCCNC(=O)c4ccc(-c5ccccc5)cc4)CC3)c2c1 [TCMDC-139053] | 30.55%
31 | O=C(NC1CCCc2ccccc21)C1CCCN(C(=O)c2ccc(O)c(-c3ccc(Cl)c(Cl)c3)c2)C1 (stereo not shown) [TCMDC-140890] | 19.76%
32 | NCCCNc1nccc(N2CCc3ncnc(Nc4ccc(OCc5cccc(F)c5)c(Cl)c4)c3C2)n1 [TCMDC-135456] | 85.39%
33 | Cc1cccc(C(O)CNc2ccnc(Nc3cccc(-c4csc(C)n4)c3)n2)c1 (stereo not shown) [TCMDC-136568] | -28.27%
34 | O=C(Nc1ccc(C(=O)N(Cc2ccc3c(c2)OCO3)C2CCCC2)cc1)c1cccs1 [TCMDC-125341] | 18.48%
35 | CS(=O)(=O)Nc1ccc2[nH]cc(C3CCN(CCCCCNC(=O)/C=C/c4ccc(Cl)c(Cl)c4)CC3)c2c1 [TCMDC-139325] | -23.44%
36 | O=C(Nc1ccc(Cn2ncc(N3CCCNCC3)c(Cl)c2=O)cc1)Nc1cccc(Oc2ccccc2)c1 [TCMDC-133316] | 4.228%
37 | O=C(/C=C/c1ccc(Cl)c(Cl)c1)NCCCCCN1CCC(NC(=O)NC2CCCCCC2)CC1 [TCMDC-135698] | -24.64%
38 | CCCCN1CC[C@@H](CCC(O)c2cc(OCCC)nc3ccc(OC)cc23)[C@@H](CC)C1 (stereo partly shown) [TCMDC-131499] | 36.19%
39 | Nc1n[nH]c(-c2ccccc2Nc2ccnc3cc(-c4nccs4)ccc23)n1 [TCMDC-138301] | 14.85%
40 | CC(Oc1ccc(Cl)cc1)C(=O)NCCC1CCN(CCCCCNC(=O)/C=C/c2ccc(Cl)c(Cl)c2)CC1 (stereo not drawn) [TCMDC-140003] | 96.79%
41 | CCOC(=O)c1cnc2cc(N3CCCC3)c(Cl)cc2c1OCC [TCMDC-131990] | 37.97%
42 | Cc1cc(N2Cc3ccccc3C2)nc(Nc2cccc(C#N)c2)n1 [TCMDC-134199] | -14.79%
43 | O=C(NCCCCCN1CCC(c2ccc(O)cc2)CC1)c1ccc(-c2ccccc2)cc1 [TCMDC-139196] | -56.25%
44 | O=C(Cc1cnc[nH]1)Nc1cccc(-c2cccc(-c3nc4ccc(C(F)(F)F)cc4[nH]3)c2)c1 [TCMDC-136948] | -28.45%
45 | O=c1c2ccc(Sc3ccccn3)cc2n(-c2ccccc2)c2cc(Sc3ccccn3)ccc12 [TCMDC-137528] | 7.065%
46 | CCN(CC)CCN(Cc1ccc(-c2ccc(C(F)(F)F)cc2)cc1)C(=O)Cn1cc(CCCc2cccc(F)c2F)c(=O)c2ccccc21 [TCMDC-141331] | 81.22%
47 | CC(Nc1ccc2c(c1)CCC2)C(=O)Nc1cc(C(F)(F)F)ccc1N1CCOCC1 (stereo not shown) [TCMDC-124858] | 33.49%
48 | CC(=O)Nc1ccc(C(=O)Nc2cccc(-c3cccc(-c4nc5ccc(F)cc5[nH]4)c3)c2)cn1 [TCMDC-136824] | -57.69%

Row | SMILES | % Inhibition
49 | O=C(O)C(F)(F)F.O=C1CCCN1CCCNCc1ccc(-c2ccc(-c3nc4cc(F)ccc4[nH]3)cc2)cc1 [TCMDC-132759] | -31.18%
50 | O=S(=O)(c1ccccc1)C1CC1 [TCMDC-132010] | 2.082%
51 | CCN1C(=O)N(CCC(C)C)C2(CCN(Cc3ccc(OC)cc3O)CC2)C1=O [TCMDC-124587] | 63.13%
52 | Cc1ccc(C(NC(=O)c2ccccc2)c2ccc3cccnc3c2O)cc1 (stereo not shown) [TCMDC-125552] | 16.34%
53 | Nc1nc(N)c2c(CCc3ccc(Cl)c(Cl)c3)cccc2n1 [TCMDC-141976] | -2.303%
54 | CCCC1(NC[C@@H](O)[C@H](Cc2ccccc2)NC(=O)c2cc(NCC)cc(N3CCCCS3(=O)=O)c2)CCCC1 [TCMDC-135261] | 38.92%
55 | COc1ccc(-n2cc(C(=O)c3cc(Br)ccc3O)cc(C#N)c2=O)cc1Cl [TCMDC-124524] | 13.45%
56 | OC(CN1CCN(C2CCCCC2)CC1)Cn1c2ccccc2c2cc(Br)ccc21 (stereo not shown) [TCMDC-124167] | -21.87%
57 | Cc1cc(N[C@@H](CC(C)C)C(=O)NCc2cccc(F)c2)nc(NCC2CCCCC2)n1 [TCMDC-134916] | -56.42%
58 | CC(C)N1CCC(N(Cc2ccc(-c3ccc(C(F)(F)F)cc3)cc2)C(=O)Cn2c(CCc3cccc(F)c3F)cc(=O)c3c2CCC3)CC1 [TCMDC-141280] | 120.6%
59 | Cc1cccc2[nH]c(-c3ccc(-c4cccc(CNCCN(C)C)c4)cc3)nc12 [TCMDC-132682] | 17.36%
60 | CNC(=O)c1cc(Nc2nnc(-c3ccc(C)c(S(=O)(=O)NC4CCCCC4)c3)c3ccccc23)ccc1OC [TCMDC-125661] | -9.997%
61 | CN(C)C(C)(C)CN(Cc1ccc(-c2ccc(C(F)(F)F)cc2)cc1)C(=O)Cn1c(CCc2cccc(F)c2F)nc(=O)c2ccccc21 [TCMDC-141050] | 88.12%
62 | CCCCCCCN(CCCCCCC)CCNc1cc(C)nc2ccccc12 [TCMDC-137555] | 59.52%
63 | Cc1cccc2[nH]c(-c3ccc(-c4cccc(CN5CCN(c6ccncc6)CC5)c4)cc3)nc12 [TCMDC-132913] | 17.14%
64 | CCOc1ccc(C(=O)Nc2nonc2-c2ccc(OC)c(OC)c2)cc1 [TCMDC-125402] | 33.5%
65 | O=C(/C=C/c1cc([N+](=O)[O-])ccc1Cl)N1CCC(CCN2CCC(c3c[nH]c4ccccc34)CC2)CC1 [TCMDC-139911] | 95.76%
66 | CC(=NNC(=S)NCCc1ccccc1)c1ccccn1 [TCMDC-124270] | 79.29%
67 | Cc1cc(C)c(C(=O)Nc2n[nH]c3nnc(-c4cccc(F)c4F)cc23)c(C)c1 [TCMDC-141220] | 6.955%
68 | CCCc1cc(Cc2cnc(N)nc2N)cc(CCC)c1O [TCMDC-137695] | -57.47%
69 | CC1(C)S(=O)(=O)CC(O)CS1(=O)=O [TCMDC-131669] | 10.31%
70 | CCN(CCS(C)(=O)=O)Cc1ccc(-c2ccc3ncnc(Nc4ccc(OCc5cccc(F)c5)c(Cl)c4)c3c2)o1 [TCMDC-138533] | -31.95%
